Assay outcomes from PubChem BioAssay.
Only a selection was taken, and hits are over-represented in it overall.
nsP2pro primary: blocks chikungunya virus nsP2 protease peptide cleavage. FRET peptide cleavage, nsP2pro, fluorescence 1 h. AID 1964107. actives 1.1% (n = 31,000). Potency, µM (titrated, usually from 24.9 µM), actives largely listed as inhibitors; further: nearly all actives have a fitted effect of over 60% in size
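FRET cleavage of 2.5 uM peptide 2 by 150 nM CHIKV protease domain at pH 8.0 (Tris, Tween 20). Compounds at 7 concentrations (up to 25 uM) preincubated 15 min. Fluorescence read after 1 h at room temperature.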
nsP2 cell sec: inhibits CHIKV nsP2 protease in cells; cell-based CHIKV nsP2 protease reporter assay; shares compounds with nsP2pro primary; Potency, µM (highest dose often 51.1 µM), usual class: inhibitors; actives 10% (n = 450); AID 1964100; further: nearly all actives have a fitted effect of over 70% in size
NSP2 full ctr: full-length CHIKV NSP2 protease inhibition, selectivity; AID 1964101; Potency, µM (doses to about 50.7 µM), actives largely listed as inhibitors; shares compounds with nsP2pro primary; Full-length CHIKV NSP2 protease enzymatic counterscreen; actives 39% (n = 410); further: nearly all actives have a fitted effect of over 65% in size
Furin counter: human furin inhibition, counterscreen for nsP2pro inhibitors; shares compounds with nsP2pro primary; Recombinant human furin enzymatic counterscreen, fluorogenic substrate; Potency, µM (series often up to 50.6 µM), usual class: inhibitors; actives 6% (n = 410)
NS23 peptide cs: selectivity test for CHIKV nsP2 protease inhibitors: endogenous NS2/3 peptide | shares compounds with nsP2pro primary | Purified CHIKV nsP2 protease, endogenous NS2/3 peptide cleavage | Potency, µM (top dose mostly 51 µM), most hits filed as inhibitors | actives 34% (n = 410) | AID 1964103; further: nearly all actives have a fitted effect of over 55% in size
Papain cs: inhibits papain in a CHIKV nsP2 protease selectivity counterscreen; shares compounds with nsP2pro primary; purified papain protease activity, enzymatic inhibition; Potency, µM (top dose mostly 51 µM), hits mostly inhibitors; actives 5% (n = 410)
nsP2pro conf qHTS: CHIKV nsP2 protease inhibition, confirmatory qHTS | shares compounds with nsP2pro primary | CHIKV nsP2 protease enzymatic activity, qHTS | Potency, µM (doses to about 25.5 µM), most hits filed as inhibitors | actives 43% (n = 410) | AID 1964105; further: nearly all actives have a fitted effect of over 75% in size
HCV NS3 counter: HCV NS3/4A protease inhibition, counterscreen. shares compounds with nsP2pro primary. HCV NS3/4A protease biochemical counterscreen. Potency, µM (doses to about 50.9 µM), hits mostly inhibitors. actives 20% (n = 410). AID 1964106; further: nearly all actives have a fitted effect of over 55% in size
A number is an active result; 0 = inactive; ? = inconclusive; ! = a repeat was not active; [ ] = remark or other dose. The call rests on the fitted dose curve.

SMILES	nsP2pro primary	others
CCOC(=O)C1CCN(C(=O)Cn2ncc3c4ccccc4n(C)c3c2=O)CC1	0
CC1(C)CC[C@]23CO[C@@]4(CCC5[C@@]6(C)CC[C@H](O[C@@H]7OC[C@H](O[C@@H]8O[C@H](CO)[C@@H](O)[C@H](O)[C@H]8O[C@@H]8OC[C@@H](O)[C@H](O)[C@H]8O)[C@H](O)[C@H]7O[C@@H]7O[C@H](CO)[C@@H](O)[C@H](O)[C@H]7O)[C@@](C)(CO)C6CC[C@@]5(C)[C@]4(C)C[C@H]2O)[C@@H]3C1 (stereo partly drawn)	0[5.1 µM]
COCCn1c(C)cc(O)c(C(c2ccccc2OC)N2CCN(c3ccccc3)CC2)c1=O (stereo not drawn)	?	nsP2 cell sec=0
C[C@@H]1O[C@@H](O[C@H]2[C@@H]3C=CO[C@@H](O[C@@H]4O[C@H](CO)[C@@H](O)[C@H](O)[C@H]4O)[C@@H]3[C@@]3(CO)O[C@@H]23)[C@H](O)[C@H](OC(=O)/C=C/c2ccc(O)cc2)[C@H]1OC(=O)/C=C/c1ccc(O)cc1	0
CCN(CC)C(=O)c1sc2c(c1C)c(=O)n(-c1ccc(OC)cc1OC)c(=O)n2CC(=O)c1ccc(Cl)cc1	0
COc1cc(C)ccc1OCCSc1nnc(-c2cccs2)o1	0
CN(Cc1ccc(C(=O)O)cc1)c1ccc(OCc2c(-c3c(Cl)cccc3Cl)noc2C2CC2)nc1C(F)(F)F	0
COc1ccc2ccccc2c1CN(C)CC(=O)Nc1ccc(N2CCOCC2)cc1	0
Brc1ccc(-c2csc(-c3nc(-c4ccc(Br)s4)cs3)n2)cc1	0
COc1ccc(-c2ccc(CNc3ccc(N4CCN(C(=O)OC(C)(C)C)CC4)cc3)o2)cc1	0
Cc1cccc(CC(=O)N2CC(Oc3ccccc3-c3noc(C)n3)C2)c1	0
N#Cc1ccc(-c2ccc(CNc3ccc(N4CCC(C#N)CC4)cc3)o2)cc1	10µM	nsP2 cell sec=?;NSP2 full ctr=?;Furin counter=0;NS23 peptide cs=?;Papain cs=0;nsP2pro conf qHTS=?;HCV NS3 counter=2.6µM
COc1ccc(C2=Nn3c(nnc3-c3cccc(OC)c3OC)SC2)cc1	0
Cc1ccccc1-c1nc(CN2C(=O)CN=C(c3ccccc3)c3ccccc32)c(C)o1	0
CCOc1cc(C)c(C(C)C)cc1S(=O)(=O)n1ccnc1CC	0
Cc1c(C(=O)OC2CCCCCC2)[nH]c2c1C(=O)CC(c1ccccc1Cl)C2 (stereo not drawn)	0
CCCCC(=O)N(c1ccc2oc(C)c(C(C)=O)c2c1)S(=O)(=O)c1ccc(F)cc1C	0
Cc1ccc(C(=O)N2CCCC2C(=O)N2CCCC2c2nc3ccncc3[nH]2)cc1 (stereo not drawn)	0
CCS(=O)(=O)c1ncc(Cl)c(C(=O)N(Cc2ccccc2)Cc2ccco2)n1	11µM	nsP2 cell sec=3.3µM;NSP2 full ctr=16µM;Furin counter=0;NS23 peptide cs=5.2µM;Papain cs=0;nsP2pro conf qHTS=4.5µM;HCV NS3 counter=0
O=C(/C=C/c1ccc(O)c(O)c1)O[C@@H](C(=O)O)[C@@H](OC(=O)/C=C/c1ccc(O)c(O)c1)C(=O)O	0
COc1ccc(OCCn2c(C)nc3cc(C)c(C)cc32)cc1	0
c1ccc(-n2cc(-c3nnc4n3CCCCC4)c3ccccc32)cc1	0
O=C(C(NS(=O)(=O)c1ccc2[nH]c(=O)ccc2c1)c1cccc(C(F)(F)F)c1)N(Cc1ccco1)Cc1cccs1 (stereo not drawn)	7.9µM	nsP2 cell sec=0;NSP2 full ctr=?;Furin counter=0;NS23 peptide cs=0;Papain cs=0;nsP2pro conf qHTS=0;HCV NS3 counter=0
Cc1ccc(C#N)c(N2CCN(C3CCCC3)C(CCO)C2)n1 (stereo not drawn)	0
O=C(O)c1ccc(S(=O)(=O)N[C@H](Cc2c[nH]c3ccccc23)C(=O)O)cc1	0
SMILES	nsP2pro primary	others
Cc1ccc(S(=O)(=O)c2ccc([N+](=O)[O-])cn2)cc1	0.35µM	nsP2 cell sec=2.1µM;NSP2 full ctr=1.5µM;Furin counter=12µM;NS23 peptide cs=1.8µM;Papain cs=0;nsP2pro conf qHTS=0.56µM;HCV NS3 counter=2.9µM
Cc1ccc(S(=O)(=O)N(C)C2CCc3ccccc32)cc1 (stereo not drawn)	0
C/C=C(\C)C(=O)OC1C[C@@]2(COC(C)=O)O[C@H]2/C=C\[C@@]2(C)O[C@@H]2[C@H]2OC(=O)C(COC(C)=O)=C12 (stereo partly drawn)	3.42µM	nsP2 cell sec=0;NSP2 full ctr=?;Furin counter=0;NS23 peptide cs=?;Papain cs=0;nsP2pro conf qHTS=3.47µM;HCV NS3 counter=?
CC1=NN(c2ccccc2)C(=O)C1	0.0351µM!	nsP2 cell sec=0;NSP2 full ctr=0;Furin counter=0;NS23 peptide cs=0;Papain cs=0;nsP2pro conf qHTS=0;HCV NS3 counter=0
Cc1oc(-c2ccc(C(=O)NCCCOC(C)C)cc2)nc1CS(=O)(=O)c1ccccc1	0
C1Cc2[nH]nc(-c3nn[nH]n3)c2C1	8.8µM	nsP2 cell sec=0;NSP2 full ctr=9.2µM;Furin counter=?;NS23 peptide cs=?;Papain cs=0;nsP2pro conf qHTS=6.3µM;HCV NS3 counter=0
CCOC(=O)[C@H](CCc1ccccc1)N[C@@H](C)C(=O)N1CCC[C@H]1C(=O)O	0
Cc1ccc(C(=O)Nc2ccc(CN3CCN(C)CC3)c(C(F)(F)F)c2)cc1C#Cc1cnc2cccnn12	0
Cc1cnn(CCC(=O)N2CCCC(c3nnc(Cn4ccnc4)n3C)C2)c1 (stereo not drawn)	0
O=C(/C=C/c1ccc(O)c(O)c1)O[C@H]1[C@@H]2C=CO[C@@H](O[C@@H]3O[C@H](CO)[C@@H](O)[C@H](O)[C@H]3O)[C@@H]2[C@@]2(CO)O[C@@H]12	0
Cc1ccc(NC(=O)C(Cc2ccccc2)NS(=O)(=O)c2ccc3c(c2)c(=O)n(C)c(=O)n3C)c(C)c1 (stereo not drawn)	0
COc1cc(OC)c(N(C)C(=O)c2c(C)oc3ncnc(N4CCCCC4)c23)cc1Cl	0
CCNC(=O)N[C@@H]1C=C[C@@H](c2c(C)nn(-c3ccc(F)cc3)c2C)C1	0
Oc1ccc(CNc2ccccc2C(F)(F)F)c2cccnc12	0
CN(C(=O)C1(N)CC1)C1CCCN(CCCc2ccccc2)C1 (stereo not drawn)	0
O=[N+]([O-])c1ccc(O/N=[N+](\[O-])N2CCN(c3ncccn3)CC2)c([N+](=O)[O-])c1	0
O=C(Nc1nc2nc(-c3ccccc3)cc(=O)n2[nH]1)c1ccc(Cl)cc1	0
OC[C@H]1O[C@@H](OCCc2ccccc2)[C@H](O[C@@H]2OC[C@@H](O)[C@H](O)[C@H]2O)[C@@H](O)[C@@H]1O	0
NCc1ccc(OCCCc2sc(-c3ccc4c(c3)/C(=N/Nc3nc5ccccc5s3)CCC4)nc2C(=O)O)cc1	0
O=C(Cn1c(=O)sc2ccc(Cl)cc21)N1CCN(CCO)CC1	0
Cc1cc(-c2nnc3n2CCCCC3)c(C)n1-c1ccncc1	0
O=C(O)CSCC(=O)NC1CCSC1=O (stereo not drawn)	0
CCOc1ccc(-c2csc(N3CCC(C(N)=O)CC3)n2)cc1	0
COc1ccc(S(=O)(=O)N2C[C@@H]3C[C@H](C2)c2c(NC(=O)c4ccccc4)ccc(=O)n2C3)cc1	0
CC1CCN(c2nc3ccc(C(=O)NC(C)C)cc3s2)CC1	0
CC(CCc1ccccc1)NC(=O)CSc1n[nH]c(-c2ccccc2)n1 (stereo not drawn)	0
